Consider 40 compounds from PMC4102417.

In the assay the test system is murine 3T3 fibroblasts. Put plainly: primary screen, percent viability or growth; higher = less effect of the substance. On the procedure:
Similarly, for measuring the cytotoxicity concentration (CC50) for 3T3 fibroblast cells, cultures were incubated with drugs for 72 hours and developed using Alamar Blue (Alamar Biosciences Inc, Sacramento, CA) as previously described.
With `C=CC(C1=CC(=O)C(OC)=CC1=O)c1ccccc1` (stereo not shown), the “Mammalian (3T3) cell % growth at 10 uM” value amounted to 0.9%.

On to `CN(C)CCCN1c2ccccc2CCc2ccc(Cl)cc21.Cl`, for which the “Mammalian (3T3) cell % growth at 10 uM” value is recorded as 84.6%.

With `c1ccc(-c2ccc(C(c3ccccc3)n3ccnc3)cc2)cc1` (stereo not shown), the “Mammalian (3T3) cell % growth at 10 uM” value came out at 93.6%.

`N=C(N)c1ccc(OCCCCCOc2ccc(C(=N)N)cc2)cc1.O=S(=O)(O)CCO`: the “Mammalian (3T3) cell % growth at 10 uM” value is 94.8%.

As to `COc1ccc(Cc2nccc3cc(OC)c(OC)cc23)cc1OC.Cl`, the “Mammalian (3T3) cell % growth at 10 uM” value is given as 93.1%.

For `CCOC(=O)C(CCc1ccccc1)NC1CCc2ccccc2N(CC(=O)O)C1=O.Cl` (stereo not shown), the “Mammalian (3T3) cell % growth at 10 uM” value is 66.8%.

Take `COc1cc2c(cc1OC)C1C(=O)c3ccc4c(c3OC1CO2)CC(C(C)C)O4` (stereo not shown): the “Mammalian (3T3) cell % growth at 10 uM” value is given as 19.3%.

In the case of `CC[C@@]1([C@@H]2O[C@@H]([C@H]3O[C@@](O)(CO)[C@H](C)C[C@@H]3C)C[C@@H]2C)CC[C@H]([C@]2(C)CC[C@]3(C[C@H](O)[C@@H](C)[C@@H]([C@@H](C)[C@@H](OC)[C@H](C)C(=O)O)O3)O2)O1`, the “Mammalian (3T3) cell % growth at 10 uM” value is listed as 41.3%.

Regarding `O=c1cc(-c2ccccc2)oc2cc(O)c(O)c(O)c12`, the “Mammalian (3T3) cell % growth at 10 uM” value came to 4.9%.

Regarding `N[C@@H](Cc1ccc(O)c(O)c1)C(=O)O`, the “Mammalian (3T3) cell % growth at 10 uM” value was determined as 3.9%.

On to `COc1cc(NC(C)CCCN)c2ncccc2c1.O=P(O)(O)O.O=P(O)(O)O` (stereo not shown), for which the “Mammalian (3T3) cell % growth at 10 uM” value amounted to 91.1%.

Take `CNC1CCC(c2ccc(Cl)c(Cl)c2)c2ccccc21.Cl` (stereo not shown): the “Mammalian (3T3) cell % growth at 10 uM” value was found to be 100%.

Regarding `COc1ccc2cc1Oc1ccc(cc1)C[C@H]1c3c(cc4c(c3Oc3cc5c(cc3OC)CCN(C)[C@@H]5C2)OCO4)CCN1C`, the “Mammalian (3T3) cell % growth at 10 uM” value came out at 33.1%.

Turning to `NCCCCNCCCN`, the “Mammalian (3T3) cell % growth at 10 uM” value is reported as 41%.

In the case of `CCCC(C(=O)OCCN(CC)CC)(c1ccccc1)c1ccccc1`, the “Mammalian (3T3) cell % growth at 10 uM” value amounted to 100%.

For `CNc1ccc(C(=O)CC(O)CCC(C)C2OC(=O)CC(O)CC(=O)CC(O)CC(O)CC(O)CC(O)CC3(O)CC(O)C(C(=O)OC)C(CC(O[C@@H]4O[C@H](C)[C@@H](O)[C@H](N)[C@@H]4O)/C=C/C=C/C=C/C=C\C=C/C=C/C=C/C2C)O3)cc1` (stereo partly shown), the “Mammalian (3T3) cell % growth at 10 uM” value is 97.3%.

With `C=C1C2CCC3(C)C(c4ccoc4)OC(=O)CC13OC1CC(OC(C)=O)C(C)(C)C(CC(=O)OC)C12C` (stereo not shown), the “Mammalian (3T3) cell % growth at 10 uM” value turned out to be 84.1%.

On to `COc1c(O)cc2oc3cc(O)c(CC=C(C)C)c(O)c3c(=O)c2c1CC=C(C)C`, for which the “Mammalian (3T3) cell % growth at 10 uM” value is 5.5%.

In the case of `CC(=O)OC1c2c(ccc3ccc(=O)oc23)OC(C)(C)C1OC(=O)CC(C)C` (stereo not shown), the “Mammalian (3T3) cell % growth at 10 uM” value is 81.2%.

For `CN(C)C(=S)SSC(=S)N(C)C`, the “Mammalian (3T3) cell % growth at 10 uM” value turned out to be 0.3%.

In the case of `C[C@@](Cc1ccc(O)c(O)c1)(NN)C(=O)O`, the “Mammalian (3T3) cell % growth at 10 uM” value stood at 17.7%.

`COc1ccc2cc1Oc1ccc(cc1)C[C@H]1c3cc(c(OC)cc3CCN1C)Oc1c(OC)c(OC)cc3c1[C@H](C2)N(C)CC3`: the “Mammalian (3T3) cell % growth at 10 uM” value is reported as 14.6%.

As to `COc1cc(O)c2c(=O)cc(-c3ccc(OC)c(-c4c(O)cc(O)c5c(=O)cc(-c6ccc([O-])cc6)oc45)c3)oc2c1.[K+]`, the “Mammalian (3T3) cell % growth at 10 uM” value is reported as 4.2%.

Regarding `CC(=O)OC1CC2C(C)(C)C(=O)C=CC2(C)C2CCC3(C)C(=CC(=O)OC3c3ccoc3)C12C` (stereo not shown), the “Mammalian (3T3) cell % growth at 10 uM” value stood at 56.1%.

For `COc1cccc(O)c1O`, the “Mammalian (3T3) cell % growth at 10 uM” value came out at 1.2%.

Consider `CC(=O)Oc1cc2c(c(C)c1OC(C)=O)CC=C1C2(C)CCC2(C)C3CC(C)(C(=O)O)CCC3(C)CCC12C` (stereo not shown), for which the “Mammalian (3T3) cell % growth at 10 uM” value worked out at 0.6%.

With `Cl.NCC(=O)c1ccccc1`, the “Mammalian (3T3) cell % growth at 10 uM” value was 85.5%.

In the case of `COc1cc(O)c(C(=O)/C=C/c2ccc(O)c(OC)c2)c(OC)c1`, the “Mammalian (3T3) cell % growth at 10 uM” value is reported as 10.2%.

Turning to `Clc1ccc2c(c1)C(N1CCNCC1)=Nc1ccccc1O2`, the “Mammalian (3T3) cell % growth at 10 uM” value stood at 98%.

On to `CC[C@@H]1/C=C/C=C/C[C@H](C)[C@@H](O)[C@](C)(O)C(=O)[C@H](C)[C@@H](O)[C@H](C)C(=O)[C@H](C)[C@@H](O)[C@H](C)/C=C/C(=O)O[C@H]2[C@@H](C)[C@@H](CC1)O[C@@]1(CC[C@@H](C)[C@@H](C[C@@H](C)O)O1)[C@@H]2C`, for which the “Mammalian (3T3) cell % growth at 10 uM” value amounted to 57.7%.

Turning to `O=c1c(-c2cc(O)c(O)c(O)c2)coc2cc(O)c(O)c(O)c12`, the “Mammalian (3T3) cell % growth at 10 uM” value was determined as 73.7%.

As for `C=CC(C1=CC(=O)C(OC)=CC1=O)c1ccc(OC)cc1` (stereo not shown), the “Mammalian (3T3) cell % growth at 10 uM” value worked out at 1.2%.

For `Oc1ccc2c(c1)OC[C@]1(O)Cc3cc(O)c(O)cc3[C@H]21`, the “Mammalian (3T3) cell % growth at 10 uM” value was found to be 3.6%.

For `CC1CCC2(NC1)OC1CC3C4CCC5CC(O)CCC5(C)C4CCC3(C)C1C2C.Cl` (stereo not shown), the “Mammalian (3T3) cell % growth at 10 uM” value is recorded as 100%.

As for `O=c1c(O)c(-c2ccc(O)c(O)c2)oc2c(O)c(O)cc(O)c12`, the “Mammalian (3T3) cell % growth at 10 uM” value is 54.6%.

For the compound `NS(=O)(=O)c1cc(C(=O)O)c(NCc2ccco2)cc1Cl`, the “Mammalian (3T3) cell % growth at 10 uM” value came to 79.1%.

Consider `CCC1(O)CC(O)c2c(cc3c(c2O)C(=O)c2c(O)ccc(O)c2C3=O)C1C(=O)OC` (stereo not shown), for which the “Mammalian (3T3) cell % growth at 10 uM” value was 46.5%.

In the case of `CC1(C)C(=O)C=CC2(C)C1CC(=O)C1(C)C2CCC2(C)C(c3ccoc3)OC(=O)C3OC321` (stereo not shown), the “Mammalian (3T3) cell % growth at 10 uM” value was found to be 75.8%.

In the case of `CC(C)=CCc1c2c(c3occ(-c4ccc(O)cc4)c(=O)c3c1O)C=CC(C)(C)O2`, the “Mammalian (3T3) cell % growth at 10 uM” value is reported as 30.6%.

For `Cl.Cl.O=C1c2c(O)ccc(O)c2C(=O)c2c(NCCNCCO)ccc(NCCNCCO)c21`, the “Mammalian (3T3) cell % growth at 10 uM” value is on record as 14%.
